What all share (conditions): mRNA level, 48 h; actives raise or lower the signal
Read-out in test [1]: Interleukin 6 Receptor (IL6R), IL6R (gene 3570)
In words: LTEA_HepaRG_IL6R: Life Technologies and Expression Analysis (LTEA) Assay for Interleukin 6 Receptor (IL6R) using HepaRG (AID 2283510). Put shortly:
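Concentration-response in human liver HepaRG cells: eight concentrations from 100 uM downward by half-logs, 48 h exposure, 0.5% DMSO vehicle. IL6R mRNA change measured by qRT-PCR and fitted in both directions relative to vehicle.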

Read-out in test [2]: Potassium channel subfamily K member 1 (KCNK1), KCNK1 (gene 3775)
The experiment in a line: LTEA_HepaRG_KCNK1: Life Technologies and Expression Analysis (LTEA) Assay for Potassium channel subfamily K member 1 (KCNK1) using HepaRG (AID 2283511). Put shortly: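 Gain or loss of KCNK1 mRNA is the read-out, quantified by qRT-PCR against three housekeeping genes after 48 h chemical treatment of human HepaRG liver cells. Concentrations ran from 100 uM downward in half-log steps, vehicle 0.5% DMSO.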

Read-out in test [3]: Keratin 19 (KRT19), KRT19 (gene 3880)
In words: LTEA_HepaRG_KRT19: Life Technologies and Expression Analysis (LTEA) Assay for Keratin 19 (KRT19) using HepaRG (AID 2283512). The method, boiled down: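 Readout is qRT-PCR of KRT19 mRNA, normalized to ACTB, GAPDH and POLR2A, from HepaRG cells treated 48 h with eight-point half-log dilutions topping at 100 uM. Activity in either direction is scored relative to 0.5% DMSO vehicle.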

Read-out in test [4]: Lipase C (LIPC), LIPC (gene 3990)
The experiment in a line: LTEA_HepaRG_LIPC: Life Technologies and Expression Analysis (LTEA) Assay for Lipase C (LIPC) using HepaRG (AID 2283514). Put shortly:
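Read-out is LIPC transcript level by TaqMan qRT-PCR, normalized to three housekeeping genes, after 48 h chemical treatment of human HepaRG liver cells. Curves span eight concentrations topping at 100 uM; activity in either direction scored relative to 0.5% DMSO.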

Read-out in test [5]: Lipoprotein lipase (LPL), LPL (gene 4023)
In words: LTEA_HepaRG_LPL: Life Technologies and Expression Analysis (LTEA) Assay for Lipoprotein lipase (LPL) using HepaRG (AID 2283515). The method, boiled down:
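Read-out is LPL transcript level by qRT-PCR, normalized to three housekeeping genes and fitted bidirectionally against the DMSO control. Human HepaRG cells received chemicals for 48 h at up to 100 uM.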

Read-out in test [6]: MicroRNA 122 (MIR122), gene 406906
The experiment in a line: LTEA_HepaRG_MIR122: Life Technologies and Expression Analysis (LTEA) Assay for MicroRNA 122 (MIR122) using HepaRG (AID 2283516). Also: the transcript read is the microRNA miR-122. The method, boiled down: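 HepaRG, 48 h exposure, 8-pt half-log from 100 uM, 0.5% DMSO; TaqMan qRT-PCR; bidirectional fit vs DMSO.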

Read-out in test [7]: matrix metalloproteinase-10 (MMP10), MMP10 (gene 4319)
In words: LTEA_HepaRG_MMP10: Life Technologies and Expression Analysis (LTEA) Assay for matrix metalloproteinase-10 (MMP10) using HepaRG (AID 2283517). Put shortly: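 Gain or loss of MMP10 mRNA is fitted relative to the 0.5% DMSO vehicle. The human hepatic line HepaRG receives a 48-hour serum-free exposure, in duplicate, with a maximum concentration of 100 uM.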

Read-out in another test: MYC, MYC (gene 4609)
The experiment in a line: LTEA_HepaRG_MYC: Life Technologies and Expression Analysis (LTEA) Assay for MYC using HepaRG (AID 2283518). Put shortly:
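Expression changes were scored by TaqMan qRT-PCR with ACTB, GAPDH and POLR2A normalization. Cultures in serum-free induction medium received duplicate 8-point concentration series, highest 100 uM, for 48 h; DMSO (0.5%) served as baseline.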

Read-out in test [8]: matrix metalloproteinase-3 (MMP3), MMP3 (gene 4314)
The experiment in a line: LTEA_HepaRG_MMP3: Life Technologies and Expression Analysis (LTEA) Assay for matrix metalloproteinase-3 (MMP3) using HepaRG (AID 2283519). Put shortly: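 HepaRG, human; 48 h dosing, 8 conc. (max 100 uM, half-log), duplicate, 0.5% DMSO. Readout: MMP3 transcript by Fluidigm TaqMan qRT-PCR, ACTB/GAPDH/POLR2A-normalised. Gain or loss fitted vs DMSO.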

Read-out in test [9]: Paternally Expressed 10 (PEG10), PEG10 (gene 23089)
The experiment in a line: LTEA_HepaRG_PEG10: Life Technologies and Expression Analysis (LTEA) Assay for Paternally Expressed 10 (PEG10) using HepaRG (AID 2283520). Put shortly:
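Chemicals tested on HepaRG cells for 48 h, highest concentration 100 uM. PEG10 expression assessed by qRT-PCR relative to DMSO control.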

Read-out in test [10]: Nuclear factor NF-kappa-B p105 subunit (Homo sapiens) (UniProt P19838)
The experiment in a line: LTEA_HepaRG_NFKB1: Life Technologies and Expression Analysis (LTEA) Assay for Nuclear Factor Kappa B Subunit 1 (NFKB1) using HepaRG (AID 2283521).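 Also: differentiated human HepaRG liver cells in serum-free induction medium.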 The method, boiled down: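 NFKB1 transcript was measured by TaqMan qRT-PCR on Fluidigm arrays, normalised to three housekeeping genes and fitted in both directions against 0.5% DMSO. HepaRG cells were dosed in duplicate for 48 h in serum-free induction medium, eight half-log steps from 100 uM.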

Read-out in test [11]: Protein phosphatase 2A (PPP2R4), PTPA (gene 5524)
In words: LTEA_HepaRG_PPP2R4: Life Technologies and Expression Analysis (LTEA) Assay for Protein phosphatase 2A (PPP2R4) using HepaRG (AID 2283522). Put shortly: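 Gene-expression endpoint in HepaRG hepatic cells: 48 h treatment across eight half-log concentrations up to 100 uM in 0.5% DMSO. PPP2R4 mRNA by qRT-PCR, normalized to three endogenous control genes.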

Read-out in test [12]: Phosphatase and tensin (PTEN), PTEN (gene 5728)
In words: LTEA_HepaRG_PTEN: Life Technologies and Expression Analysis (LTEA) Assay for Phosphatase and tensin (PTEN) using HepaRG (AID 2283523). The method, boiled down: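 Read-out is PTEN transcript level by multiplexed TaqMan qRT-PCR after 48 h chemical treatment of human HepaRG cultures in serum-free induction medium. Concentrations spanned 100 uM downward in half-log steps, 0.5% DMSO throughout; activity fitted in both directions against vehicle.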

Read-out in test [13]: solute carrier (SLC22A1), SLC22A1 (gene 6580)
The experiment in a line: LTEA_HepaRG_SLC22A1: Life Technologies and Expression Analysis (LTEA) Assay for solute carrier (SLC22A1) using HepaRG (AID 2283524). The method, boiled down: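 HepaRG (human liver line), 48 h dosing in serum-free induction medium; 8 conc., half-log down from 100 uM, 0.5% DMSO vehicle, duplicates. Endpoint: SLC22A1 mRNA, qRT-PCR, housekeeping-normalized; gain/loss fit vs DMSO.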

Read-out in test [14]: NAD(P)H dehydrogenase [quinone] 1 (NQO1), NQO1 (gene 1728)
The experiment in a line: LTEA_HepaRG_NQO1: Life Technologies and Expression Analysis (LTEA) Assay for NAD(P)H dehydrogenase [quinone] 1 (NQO1) using HepaRG (AID 2283526). The method, boiled down:
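Human HepaRG hepatic cells received chemicals for 48 h in serum-free induction medium with 0.5% DMSO, up to 100 uM. Expression was assessed by TaqMan qRT-PCR against housekeeping controls and fitted bidirectionally against DMSO.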

Read-out in test [15]: Nuclear factor erythroid 2-related factor 2 (Homo sapiens) (UniProt Q16236)
In words: LTEA_HepaRG_NFE2L2: Life Technologies and Expression Analysis (LTEA) Assay for Nuclear factor erythroid 2-related factor 2 (NFE2L2) Transcription Factor using HepaRG (AID 2283527). The method, boiled down: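 Transcript level of NFE2L2 is the read-out, measured by microfluidic TaqMan qRT-PCR and normalized to three housekeeping genes. Human HepaRG cultures received test chemical for 48 h at up to 100 uM in half-log steps. Gain or loss of signal is fitted relative to 0.5% DMSO.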

Read-out in test [16]: succinate dehydrogenase complex iron sulfur subunit B (SDHB), SDHB (gene 6390)
In words: LTEA_HepaRG_SDHB: Life Technologies and Expression Analysis (LTEA) Assay for succinate dehydrogenase complex iron sulfur subunit B (SDHB) using HepaRG (AID 2283528). The method, boiled down: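 SDHB transcript level read by TaqMan qRT-PCR, housekeeping-normalised (ACTB, GAPDH, POLR2A), after 48 h chemical treatment of plated HepaRG cells; eight concentrations top 100 uM, half-log steps, 0.5% DMSO, duplicates; fitted both directions against DMSO.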

Read-out in test [17]: Signal transducer and activator of transcription 3 (Homo sapiens) (UniProt P40763)
The experiment in a line: LTEA_HepaRG_STAT3: Life Technologies and Expression Analysis (LTEA) Assay for Signal transducer and activator of transcription (STAT3) using HepaRG (AID 2283529). The method, boiled down: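 Read-out is STAT3 mRNA level by qRT-PCR, normalized to three housekeeping genes, in human HepaRG liver cells treated for 48 h. Concentrations ran from 100 uM downward in half-log steps; curves were fitted for gain or loss relative to 0.5% DMSO.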

SMILES strings stand for the structures. Active and inactive are the calls of the source. The calls were made as follows: active = hit-call score of the fitted dose curve at least 0.9, where 1 is the maximum; inactive = score below 0.9.

Usually AC50 stands for the concentration giving half of the maximal activity seen.

Sequence of Nuclear factor erythroid 2-related factor 2 (Homo sapiens) (Q16236 whole entry, looked up): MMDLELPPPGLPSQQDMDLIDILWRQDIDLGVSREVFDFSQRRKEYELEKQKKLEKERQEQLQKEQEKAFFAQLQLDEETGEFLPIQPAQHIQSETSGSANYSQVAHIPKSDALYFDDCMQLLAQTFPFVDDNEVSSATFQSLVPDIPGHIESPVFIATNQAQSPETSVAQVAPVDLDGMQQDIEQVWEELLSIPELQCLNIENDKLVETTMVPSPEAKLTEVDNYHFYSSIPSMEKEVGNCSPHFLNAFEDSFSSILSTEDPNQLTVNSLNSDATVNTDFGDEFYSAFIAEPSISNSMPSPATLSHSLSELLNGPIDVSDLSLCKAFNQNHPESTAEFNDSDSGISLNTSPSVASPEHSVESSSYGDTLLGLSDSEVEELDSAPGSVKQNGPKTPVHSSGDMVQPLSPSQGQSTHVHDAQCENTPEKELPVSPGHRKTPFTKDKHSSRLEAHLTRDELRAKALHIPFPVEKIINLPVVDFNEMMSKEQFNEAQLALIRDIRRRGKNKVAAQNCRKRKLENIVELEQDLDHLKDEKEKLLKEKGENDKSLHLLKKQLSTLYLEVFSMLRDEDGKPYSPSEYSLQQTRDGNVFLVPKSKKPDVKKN
Sequence of Nuclear factor NF-kappa-B p105 subunit (Homo sapiens) (P19838 whole entry, looked up): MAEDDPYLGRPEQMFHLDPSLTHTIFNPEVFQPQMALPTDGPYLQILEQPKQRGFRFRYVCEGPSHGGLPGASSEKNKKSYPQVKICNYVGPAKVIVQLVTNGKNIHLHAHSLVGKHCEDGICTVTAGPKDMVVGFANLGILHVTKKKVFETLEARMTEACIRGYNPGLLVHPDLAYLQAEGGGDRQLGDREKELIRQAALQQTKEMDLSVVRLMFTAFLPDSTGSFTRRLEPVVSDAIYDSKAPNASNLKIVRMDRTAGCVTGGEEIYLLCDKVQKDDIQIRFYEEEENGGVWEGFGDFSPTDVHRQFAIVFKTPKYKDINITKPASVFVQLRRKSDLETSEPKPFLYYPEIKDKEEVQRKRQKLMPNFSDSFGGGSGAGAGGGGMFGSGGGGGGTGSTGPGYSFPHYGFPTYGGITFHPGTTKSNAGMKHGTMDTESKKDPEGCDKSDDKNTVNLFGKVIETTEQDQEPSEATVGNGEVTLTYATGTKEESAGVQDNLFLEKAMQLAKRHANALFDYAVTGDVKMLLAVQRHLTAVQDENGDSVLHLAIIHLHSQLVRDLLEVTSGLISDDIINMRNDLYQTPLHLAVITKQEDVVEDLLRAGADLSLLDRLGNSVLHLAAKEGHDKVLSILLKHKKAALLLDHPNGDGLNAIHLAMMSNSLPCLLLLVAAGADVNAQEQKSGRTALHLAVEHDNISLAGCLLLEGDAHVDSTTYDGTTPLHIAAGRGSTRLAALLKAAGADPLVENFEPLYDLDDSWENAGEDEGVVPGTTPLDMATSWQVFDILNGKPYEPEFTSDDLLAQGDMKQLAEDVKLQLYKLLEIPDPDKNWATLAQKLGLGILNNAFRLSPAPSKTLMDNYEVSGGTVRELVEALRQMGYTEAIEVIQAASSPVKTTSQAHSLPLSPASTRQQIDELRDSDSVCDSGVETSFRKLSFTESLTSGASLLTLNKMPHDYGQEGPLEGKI
Sequence of Signal transducer and activator of transcription 3 (Homo sapiens) (P40763 whole entry, looked up): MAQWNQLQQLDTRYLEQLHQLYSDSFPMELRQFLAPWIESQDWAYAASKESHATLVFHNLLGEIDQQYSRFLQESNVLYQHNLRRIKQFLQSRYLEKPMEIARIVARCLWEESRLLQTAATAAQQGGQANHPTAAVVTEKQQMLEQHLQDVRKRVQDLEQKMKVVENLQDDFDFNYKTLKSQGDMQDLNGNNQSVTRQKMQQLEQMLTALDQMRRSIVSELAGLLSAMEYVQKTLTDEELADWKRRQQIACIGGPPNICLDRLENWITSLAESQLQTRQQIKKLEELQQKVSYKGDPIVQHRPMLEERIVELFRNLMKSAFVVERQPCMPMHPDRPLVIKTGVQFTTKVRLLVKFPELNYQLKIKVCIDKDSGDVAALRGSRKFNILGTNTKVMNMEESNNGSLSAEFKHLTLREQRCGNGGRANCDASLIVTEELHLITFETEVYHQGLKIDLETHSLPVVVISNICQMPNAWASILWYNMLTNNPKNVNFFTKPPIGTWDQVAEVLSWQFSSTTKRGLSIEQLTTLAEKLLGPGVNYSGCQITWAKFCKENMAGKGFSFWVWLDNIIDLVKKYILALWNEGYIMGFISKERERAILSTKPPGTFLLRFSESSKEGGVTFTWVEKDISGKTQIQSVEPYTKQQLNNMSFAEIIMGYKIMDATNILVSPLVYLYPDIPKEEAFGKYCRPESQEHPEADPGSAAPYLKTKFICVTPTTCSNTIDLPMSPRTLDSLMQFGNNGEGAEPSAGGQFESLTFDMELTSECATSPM

Regarding `CCC(C)(C)C(=O)OC1=C(c2ccc(Cl)cc2Cl)C(=O)OC12CCCCC2`, the compound was called inactive in test [1], in [2], in [3], in test [4], in [6] and in test [7]. Besides, the outcome is “inactive” with MYC, MYC (gene 4609); “inactive” in test [8]; “inactive” in test [9]; “inactive” in [10]; “inactive” in test [11]; “inactive” in test [12]. For the same compound, the call in test [13], in test [14], in [15], in test [16] and in [17] was inactive. Also, the half-maximal activity concentration (AC50) in test [5] was 40.8 µM (active).
Regarding `COP(=S)(OC)Oc1ccc([N+](=O)[O-])cc1`, the call in test [1], in [2], in test [3], in test [4], in test [5] and in test [6] was inactive. The outcome is “inactive” in test [7]; “inactive” in the test with MYC, MYC (gene 4609); “inactive” in [8]; “inactive” in test [10]; “inactive” in test [11]; “inactive” in test [12]. The compound was classed as inactive in [13], in test [14], in [15], in test [16] and in test [17].
Regarding `O=C1c2ccccc2C(=O)N1SC(Cl)(Cl)Cl`, the result in [1], in [2], in [3], in [4], in test [5] and in [6] was inactive. Moreover, the outcome in test [7] was “inactive”; with MYC, MYC (gene 4609), “inactive”; in test [8], “inactive”; in [10], “inactive”; in test [11] it was “inactive”; in test [12] it was “inactive”. The compound was called inactive in test [13], in test [14], in [15], in test [16] and in test [17].
In the case of `CCC(C)Nc1c([N+](=O)[O-])cc(C(C)(C)C)cc1[N+](=O)[O-]` (configuration not stated), the compound was called inactive in test [1], in [2], in [3], in test [4], in test [5] and in [6]. In addition, the outcome in test [7] is “inactive”; with MYC, MYC (gene 4609) it was “inactive”; in test [8] it was “inactive”; in test [11] it was “inactive”; in [12], “inactive”; in test [13], “inactive”. Further, the compound was called inactive in test [14], in test [15], in test [16] and in test [17].
On to `CN1CSC(=S)N(C)C1`, for which the compound was classed as inactive in test [1], in [2], in test [3], in test [4], in [5] and in test [6]. The outcome was “inactive” in test [7]; “inactive” in the test with MYC, MYC (gene 4609); “inactive” in test [8]; “inactive” in test [10]; “inactive” in [11]; “inactive” in [12]. Besides, the call in [13], in [14], in [15], in [16] and in test [17] was inactive.
`N#CN`: the compound was classed as inactive in [1], in [2], in test [3], in test [4], in test [5] and in test [6]. Further, the outcome in [7] was “inactive”; with MYC, MYC (gene 4609), “inactive”; in test [8], “inactive”; in test [10], “inactive”; in test [11], “inactive”; in test [12] it was “inactive”. In addition, the compound was classed as inactive in [13], in [14], in test [15], in test [16] and in test [17].

Values taken from PubChem BioAssay (EPA / NIEHS).
